In all, about 5,500 compounds went through this assay and about 2,000 (36%) were called active. Not shown: some 18% with an inconclusive outcome. No stated cut-off is given here; in the data, active means normalized growth mostly below about 0.91 (no sharp cut-off); inconclusive means no clear call, values can overlap the other calls; inactive means mostly above about 0.92. Some of the results follow.
Experiment: chemical genetic growth profiling, strain panel (AID 1159580);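 further: tested at 20 µM; growth read once vehicle control cultures reached saturation at 30 °C; 1 = growth at the plate median or of vehicle wells; lower values mean less growth of the strain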
Conditions: growth OD

Measured: normalized growth

CN[C@H](CC(=O)O)C(=O)O
inactive: S. cerevisiae deletion strains, locus YJR066W, strain TOR1, hits give low values 0.949 | S. cerevisiae deletion strains, locus YJR075W, strain HOC1, hits give low values 0.988 | S. cerevisiae deletion strains, locus YKL009W, strain mrt4, hits give low values 0.938 | S. cerevisiae deletion strains, locus YKL068W, hits give low values 1.01 | S. cerevisiae deletion strains, locus YKL085W, strain MDH1 (second series), hits give low values 1.01 | S. cerevisiae deletion strains, locus YKL085W, strain MDH1, hits give low values 1.01 | S. cerevisiae deletion strains, locus YKL160W, strain elf1, hits give low values 1.02 | S. cerevisiae deletion strains, locus YKL190W, strain CNB1, hits give low values 0.999 | S. cerevisiae deletion strains, locus YKR001C, strain vps1, hits give low values 0.989 | S. cerevisiae deletion strains, locus YKR026C, strain gcn3, hits give low values 1.02 | S. cerevisiae deletion strains, locus YKR091W, strain srl3, hits give low values 1.02 | S. cerevisiae deletion strains, locus YLL001W, strain dnm1, hits give low values 1.03 | S. cerevisiae deletion strains, locus YLL026W, hits give low values 1.03 | S. cerevisiae deletion strains, locus YLL041C, strain sdh2, hits give low values 1.01 | S. cerevisiae deletion strains, locus YLR027C, strain aat2, hits give low values 1.03 | S. cerevisiae deletion strains, locus YLR039C, strain RIC1, hits give low values 0.962 | S. cerevisiae deletion strains, locus YLR058C, strain SHM2, hits give low values 0.989 | S. cerevisiae deletion strains, locus YLR102C, strain apc9, hits give low values 0.989 | S. cerevisiae deletion strains, locus YLR113W, strain HOG1, hits give low values 1.07 | S. cerevisiae deletion strains, locus YLR221C, strain rsa3, hits give low values 1 | S. cerevisiae deletion strains, locus YLR258W, strain gsy2, hits give low values 1.02 | S. cerevisiae deletion strains, locus YLR262C, strain YPT6 (second series), hits give low values 1.01 | S. cerevisiae deletion strains, locus YLR262C, strain YPT6, hits give low values 0.936 | S. cerevisiae deletion strains, locus YLR268W, strain sec22, hits give low values 0.991 | S. cerevisiae deletion strains, locus YLR320W, strain mms22, hits give low values 0.992 | S. cerevisiae deletion strains, locus YLR330W, strain CHS5, hits give low values 0.991 | S. cerevisiae deletion strains, locus YLR342W, strain FKS1 (second series), hits give low values 0.983 | S. cerevisiae deletion strains, locus YLR342W, strain FKS1, hits give low values 1.02 | S. cerevisiae deletion strains, locus YLR357W, strain rsc2, hits give low values 0.995 | S. cerevisiae deletion strains, locus YLR370C, strain arc18, hits give low values 1.02 | S. cerevisiae deletion strains, locus YLR371W, strain rom2, hits give low values 0.997 | S. cerevisiae deletion strains, locus YLR384C, strain iki3, hits give low values 1.03 | S. cerevisiae deletion strains, locus YLR418C, strain cdc73, hits give low values 0.947 | S. cerevisiae deletion strains, locus YML016C, strain PPZ1, hits give low values 0.989 | S. cerevisiae deletion strains, locus YML032C, strain rad52, hits give low values 0.964 | S. cerevisiae deletion strains, locus YML120C, strain ndi1, hits give low values 1.03 | S. cerevisiae deletion strains, locus YML124C, strain tub3, hits give low values 0.99 | S. cerevisiae deletion strains, locus YMR058W, strain fet3, hits give low values 1.01 | S. cerevisiae deletion strains, locus YMR078C, strain ctf18, hits give low values 0.98 | S. cerevisiae deletion strains, locus YMR125W, strain sto1, hits give low values 1.08 | S. cerevisiae deletion strains, locus YMR129W, hits give low values 1.01 | S. cerevisiae deletion strains, locus YMR205C, strain PFK2, hits give low values 1.03 | S. cerevisiae deletion strains, locus YMR223W, strain ubp8, hits give low values 0.937 | S. cerevisiae deletion strains, locus YMR231W, strain pep5, hits give low values 0.998 | S. cerevisiae deletion strains, locus YMR307W, strain GAS1, hits give low values 0.89 | S. cerevisiae deletion strains, locus YNL067W, strain RPL9B, hits give low values 1.02 | S. cerevisiae deletion strains, locus YNL071W, strain lat1, hits give low values 1.02 | S. cerevisiae deletion strains, locus YNL153C, strain GIM3, hits give low values 1.03 | S. cerevisiae deletion strains, locus YNL183C, strain NPR1, hits give low values 0.992 | S. cerevisiae deletion strains, locus YNL209W, strain ssb2, hits give low values 1.01 | S. cerevisiae deletion strains, locus YNL233W, strain BNI4, hits give low values 1.01 | S. cerevisiae deletion strains, locus YNL248C, strain rpa49, hits give low values 0.98 | S. cerevisiae deletion strains, locus YNL250W, strain rad50, hits give low values 0.941 | S. cerevisiae deletion strains, locus YNL271C, strain bni1, hits give low values 0.977 | S. cerevisiae deletion strains, locus YNL298W, strain CLA4, hits give low values 0.972 | S. cerevisiae deletion strains, locus YNL307C, strain MCK1, hits give low values 0.976 | S. cerevisiae deletion strains, locus YNL322C, strain KRE1 (second series), hits give low values 1.03 | S. cerevisiae deletion strains, locus YNR049C, strain mso1, hits give low values 1.02 | S. cerevisiae deletion strains, locus YNR052C, strain pop2, hits give low values 0.978 | S. cerevisiae deletion strains, locus YOL006C, strain TOP1, hits give low values 1.06 | S. cerevisiae deletion strains, locus YOL012C, strain htz1 0.629 | S. cerevisiae deletion strains, locus YOL147C, strain pex11, hits give low values 0.984 | S. cerevisiae deletion strains, locus YOR001W, strain rrp6, hits give low values 1.02 | S. cerevisiae deletion strains, locus YOR061W, strain CKA2, hits give low values 0.994 | S. cerevisiae deletion strains, locus YOR069W, strain VPS5, hits give low values 0.991 | S. cerevisiae deletion strains, locus YOR070C, strain gyp1, hits give low values 1.01 | S. cerevisiae deletion strains, locus YOR080W, strain dia2, hits give low values 1.03 | S. cerevisiae deletion strains, locus YOR083W, strain WHI5, hits give low values 1.02 | S. cerevisiae deletion strains, locus YOR106W, strain vam3, hits give low values 1.01 | S. cerevisiae deletion strains, locus YOR136W, strain idh2, hits give low values 0.991 | S. cerevisiae deletion strains, locus YOR144C, strain elg1, hits give low values 0.99 | S. cerevisiae deletion strains, locus YOR184W, strain ser1, hits give low values 0.936 | S. cerevisiae deletion strains, locus YOR231W, strain MKK1, hits give low values 1.1 | S. cerevisiae deletion strains, locus YOR265W, strain rbl2, hits give low values 1.03 | S. cerevisiae deletion strains, locus YOR270C, strain vph1, hits give low values 1 | S. cerevisiae deletion strains, locus YOR290C, strain snf2, hits give low values 1.01 | S. cerevisiae deletion strains, locus YOR316C, strain cot1, hits give low values 0.991 | S. cerevisiae deletion strains, locus YPL051W, strain arl3, hits give low values 1.02 | S. cerevisiae deletion strains, locus YPL078C, strain atp4, hits give low values 0.989 | S. cerevisiae deletion strains, locus YPL106C, strain sse1, hits give low values 1.04 | S. cerevisiae deletion strains, locus YPL240C, strain hsp82, hits give low values 1.04 | S. cerevisiae deletion strains, locus YPL256C, strain CLN2, hits give low values 1.06 | S. cerevisiae deletion strains, locus YPR119W, strain clb2, hits give low values 0.987 | S. cerevisiae deletion strains, locus YPR141C, strain kar3, hits give low values 0.985 | S. cerevisiae deletion strains, locus YPR163C, strain tif3, hits give low values 0.995 | S. cerevisiae deletion strains, locus YPR167C, strain met16, hits give low values 0.981 | S. cerevisiae deletion strains, strain wtn01, hits give low values 0.963 | S. cerevisiae strains, strain wild type, hits give low values 0.995

Source: PubChem BioAssay AID1159580 (chemical genetic matrix, 2015)
